tested on: HCC1569; assay: H1.0 immunofluorescence intensity relative to DMSO (% of DMSO); higher = stronger H1.0 induction, active = 140 or more; settings: concentration: 10 µM; 24 h
Summary of the method: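 Cells were seeded at 800 per well in 384-well plates with RPMI containing 10% FBS; both HCC1569 and TDF lines were used. Compounds were added at 10 µM for 24 h at 37 °C, in triplicate, before fixation in 3.7% formaldehyde and staining with a rabbit anti-H1.0 antibody, an AlexaFluor 647 secondary and DAPI. H1.0 nuclear intensity or cell number is reported as percent of the plate control using the median of replicates, and HCC1569 values were smoothed for positional effects.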
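Further: TDF is a line of transformed human dermal fibroblasts of mesenchymal origin.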

H1.0 immunofluorescence intensity, active:
N#Cc1cnc2cnc(NCc3cccnc3)cc2c1Nc1ccc(F)c(Cl)c1 [Tpl2 Kinase Inhibitor] 185

H1.0 immunofluorescence intensity, inactive:
CNc1cc(NS(=O)(=O)c2ccc(N)cc2)nc(NC)n1.Cl.Cl [Ro 04-6790 dihydrochoride] 84.4
CCN1CCN(C(=O)NC(C(=O)NC2C(=O)N3C2SC(C)(C)C3C(=O)O)c2ccccc2)C(=O)C1=O (configuration not stated) [Piperacillin] 119
O=c1ccc2ccc(O)c(O)c2o1 [Daphnetin] 95.2
Cc1cccc(-c2nn(C(=S)Nc3ccccc3)cc2-c2ccnc3ccccc23)n1 134
O=C(Nc1cc(C(F)(F)F)cc(C(F)(F)F)c1)c1cc(Cl)ccc1O 122
CC(C)Cc1ccc(C(C)C(=O)O)cc1 (racemic) 97.7
C=CCCCCCCCCC(=O)O [10-Undecenoic acid] 105
CC1CCN(C(=O)CC#N)CC1N(C)c1ncnc2[nH]ccc12 (configuration not stated) [Tasocitinib] 73.7
O=c1c(OC2OC(C(O)CO)C(O)C2O)c(-c2ccc(O)c(O)c2)oc2cc(O)cc(O)c12 (configuration not stated) [Isoquercitrine] 87.9
Cl.NOCC(=O)O.NOCC(=O)O [O-(Carboxymethyl)hydroxylamine hemihydrochloride] 105
C#CCn1c(=O)c2c(ncn2C)n(C)c1=O [3,7-Dimethyl-I-propargylxanthine] 93.4
CCOC(=O)C1=CC2(CC)CCCN3CCc4c(n1c1ccccc41)C32 (configuration not stated) [Vinpocetine] 98.8
CC1CCC2(C(=O)O)CCC3(C)C(=CCC4C5(C)CCC(O)C(C)(C)C5CCC43C)C2C1C (configuration not stated) [Ursolic acid] 93.7
COc1cc2c(cc1OC)CC(=O)N(CCCN(C)C[C@H]1Cc3cc(OC)c(OC)cc31)CC2.Cl 97.3
Cc1ccc(F)c(NC(=O)Nc2ccc(-c3cccc4[nH]nc(N)c34)cc2)c1 101
Cl.O=C(O)C1CCCN(CCC=C(c2ccccc2)c2ccccc2)C1 (configuration not stated) 98.1
Br.COc1ccccc1N1CCN(CCCCN2C(=O)c3ccccc3C2=O)CC1 [NAN-190 hydrobromide] 100
CCC1(O)C(=O)OCc2c1cc1n(c2=O)Cc2cc3c(CN(C)C)c(O)ccc3nc2-1.Cl (configuration not stated) [Topotecan.HCl] 96.3
Cc1cc2c(OCC(CNC(C)(C)C)OC(=O)c3ccccc3)cccc2[nH]1 (configuration not stated) [Bopindolol] 103
COc1ccc2cc1Oc1ccc(cc1)CC1c3cc(c(OC)cc3CCN1C)Oc1c(OC)c(OC)cc3c1C(C2)N(C)CC3 (configuration not stated) [Isotetrandrine] 103
COc1ccc2cc(OCC3(C(=O)O)CN(C(=O)c4ccc(F)cc4)C3)ccc2c1 95.8
C[N+](C)(C)CC(O)CC(=O)[O-].Cl (racemic) 90.1
NS(=O)(=O)c1cc2c(cc1Cl)NC(C1CC3C=CC1C3)NS2(=O)=O (configuration not stated) [Cyclothiazide] 99.5
Cc1ccc(OCC(O)C(C)NC(C)C)c2c1CCC2.Cl (configuration not stated) [ICI 118,551 hydrochloride] 98.4
CCCCCC(O)C=CC1C(O)CC(=O)C1CC=CCCCC(=O)O (configuration not stated) [Prostaglandin E2] 100
CCCCCC(O)C=CC1C(O)CC2CC(=CCCCC(=O)O)CC21 (configuration not stated) [Carbacyclin] 100
